# Only some compounds are listed: those with a hit (about 3.9% of all), similar ones and a draw of the others.
# FBA Mtb inh – Mtb fructose-bisphosphate aldolase inhibition; P9WQA3; purified M. tuberculosis FBA, fluorescence read-out; inhibition, % at 1 µM; hit rate 2.3% among 360,000; in the data active means inhibition above about 27%;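 further: 0% = vehicle and 100% = reference inhibitor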
# Target sequence (P9WQA3 whole entry, looked up): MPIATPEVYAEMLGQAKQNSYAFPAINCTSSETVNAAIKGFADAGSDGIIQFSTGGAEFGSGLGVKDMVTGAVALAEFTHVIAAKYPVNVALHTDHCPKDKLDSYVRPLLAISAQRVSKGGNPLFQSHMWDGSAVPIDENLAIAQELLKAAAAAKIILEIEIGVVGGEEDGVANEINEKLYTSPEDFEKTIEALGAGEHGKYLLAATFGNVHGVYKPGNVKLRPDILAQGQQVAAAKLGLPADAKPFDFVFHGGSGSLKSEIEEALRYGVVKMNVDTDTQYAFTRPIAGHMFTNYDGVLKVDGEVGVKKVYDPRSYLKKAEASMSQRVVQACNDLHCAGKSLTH
# GDH-TPI counter – GDH-TPI coupled enzyme inhibition counter-screen | GDH-TPI coupled enzyme counterscreen, NADH absorbance | inhibition, % at 4.8 µM | hit rate 1.2% among 360,000; in the data active means inhibition above about 30%;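 further: 0% = DMSO wells and 100% = wells lacking the enzyme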
# 3CLpro inhibitor – SARS-CoV 3CLpro protease inhibition; recombinant SARS-CoV 3CLpro, quenched FRET peptide cleavage; inhibition, % at 6 µM; hit rate 0.14% among 290,000; in the data active means inhibition above about 12%
# Vc quorum ag – inducers of Vibrio cholerae quorum light production without autoinducers; activation, % at 18.7 µM; V. cholerae BH1578 lux reporter, luminescence, 6 h; AID 588436; hit rate 0.16% among 350,000; in the data active means activation mostly above about 9.7%, no sharp cut-off
# PrPC TRFRET – inhibitors of human cell surface prion protein PrPC. P04156. TR-FRET read-out. inhibition, % at 13.8 µM. hit rate 0.43% among 370,000; in the data active means inhibition above about 24%; further: 0% = median of the test wells and 100% = reference compound wells
# * hit, by the source's call; i = inactive; . = no result given; + = active, no number.
SMILES,FBA Mtb inh,GDH-TPI counter,3CLpro inhibitor,Vc quorum ag,PrPC TRFRET
O=c1c2cn[nH]c2[nH]c(=S)n1-c1ccccc1,-13.2,10.4,-1.7,i,-2.9
CN1c2ccccc2-c2nc3ccccc3n2C1c1ccccn1 (stereo not drawn),46.9*,8.9,0.1,0.9,6.0
O=C(CCN1CCN(c2ccccc2)CC1)N/N=C/c1ccc([N+](=O)[O-])o1,-1.3,37.8*,4.7,i,-42.5
Cc1cccc(C(=O)N2CCC(c3nc(-c4ccc(S(=O)(=O)N5CCOCC5)cc4)no3)CC2)c1,-0.9,10.0,-1.9,i,4.7
CCN(C(=O)COC(=O)c1ccccc1NCCO)c1cccc2ccccc12,113.6*,4.1,.,i,-4.2
COc1cc(/C=N/Nc2nc3c(c(=O)n(C)c(=O)n3C)n2Cc2ccccc2)ccc1OC(=O)c1ccco1,0.8,33.0*,4.0,-0.2,-0.2
Cc1cccc(-c2cc3nc4c(c(N5CCOCC5)n3n2)CCCC4)c1,3.6,5.8,-1.5,i,-5.2
Cc1ccc(NC(=O)/C(=C\C=C\c2ccccc2)NC(=O)c2ccccc2)cc1,0.3,51.2*,-1.2,-0.2,-3.8
N=c1c(C(=O)NC2CCCC2)cc2c(=O)n3ccccc3nc2n1Cc1ccccc1,146.0*,0.4,-0.7,-0.2,-12.5
O=c1[nH]c(CN2CCN(c3ccccc3O)CC2)nc2scc(-c3ccccc3Cl)c12,-0.9,5.3,1.0,-2.4,7.4
COc1ccc(/C=N/NC(=O)c2[nH]c3ccc(Cl)cc3c2-c2ccccc2)c(C(=O)O)c1OC,5.0,30.9*,3.2,i,13.1
COc1ccc(N2CC(O)=C(c3nc4ccccc4s3)C2=N)cc1,1.5,20.4,-3.0,-0.7,21.3
O=C(O)c1cc(N/N=C/c2ccc(N3CCOCC3)cc2)ccc1Cl,2.3,68.8*,-0.1,-3.7,-3.2
CCOC(=O)c1ccc(N=Cc2cnc(N)nc2N)cc1,2.8,16.1,.,-1.3,8.6
COc1ccccc1/C=N/NC(=O)c1cc2c(OC)c(OC)ccc2[nH]1,-1.9,34.3*,-2.4,i,5.2
CCN1CCN(CCCNC(=O)Cn2nc(C)n3nc(-c4ccccc4)cc3c2=O)CC1,-0.7,-14.7,1.7,i,-10.8
O=C(NC1CCCCC1)C(c1ccco1)N(C(=O)c1csnn1)c1cccc(Cl)c1 (stereo not drawn),1.8,-2.7,-10.9,-0.3,5.3
Cc1cc2oc(=O)c(CC(=O)NCCCN(C)C)c(C)c2c2occ(C(C)(C)C)c12,.,.,-4.0,.,.
N#CC1=C(N)SC(N)=C(C#N)C1c1c(Cl)cccc1Cl,7.4,11.1,5.8,-3.8,41.1*
COCCCN1C(=O)C(CC(=O)NCCN2CCOCC2)CC(C(=O)N(C)C)=C1C (stereo not drawn),-1.4,.,.,.,-1.7
CC(=O)NC(NC(C)=O)c1ccc(N(C)C)cc1,-1.7,46.8*,0.2,-0.3,2.8
Oc1ccc(-c2nc(-c3ccc(F)cc3)c(-c3ccncc3)[nH]2)cc1,2.2,18.8,.,3.6,-9.9
COC(=O)c1ccc(Cn2cc(C(F)(F)F)cc([N+](=O)[O-])c2=O)cc1,-3.4,8.7,4.6,+,-14.5
CC(NC(=O)c1ccc(OC2CCN(Cc3ccccn3)CC2)cc1)c1nccs1 (stereo not drawn),2.8,-6.1,-6.2,0.4,-5.4
Cc1ccc(-c2csc(C(O)c3ccc(F)c(F)c3)n2)cc1C (stereo not drawn),1.2,9.8,.,i,3.8
SMILES,FBA Mtb inh,GDH-TPI counter,3CLpro inhibitor,Vc quorum ag,PrPC TRFRET
N=c1c(S(=O)(=O)c2ccc(Br)cc2)cc2c(=O)n3ccccc3nc2n1Cc1ccco1,130.6*,14.8,-1.2,-2.6,-19.5
Cc1cc(NS(=O)(=O)c2ccc(NC(=O)c3cnc4scc(C)n4c3=O)cc2)nc(C)n1,1.6,15.3,-0.8,-0.5,-10.7
O=C(NCCCN1CCOCC1)c1cc2c(s1)-c1ccccc1OC2,+,35.3*,0.8,i,-18.6
COc1ccc(-n2nc(C(=O)NCC(=O)NCCC3=CCCCC3)c3ccccc3c2=O)cc1,1.8,6.5,3.4,-0.6,-0.2
Nc1ccc2ccc(O)cc2c1,7.0,12.8,.,i,-8.7
Cc1ccc(CNC(=O)CN2C(=O)COc3ccc(S(=O)(=O)N4CCCCC4)cc32)o1,-3.3,1.9,4.3,-0.2,5.0
COC(=O)CC1N(S(=O)(=O)c2ccc(C)cc2)c2ccccc2C1(C(=O)OC)C(=O)OC (stereo not drawn),.,.,.,.,-1.0
CC1(CCC(=O)O)C(=O)CCC2C1CCC1(C)C2CCC1(C)O (stereo not drawn),-1.6,4.3,.,1.1,0.7
CSC1=NC=C(C#N)C2=NC(c3ccc(Cl)cc3)NN12 (stereo not drawn),0.0,.,.,.,.
Fc1ccc(-c2ccc(/C=N\n3cnnc3)o2)cc1Cl,3.6,41.9*,1.0,-0.2,-5.2
COc1ccc(CCNC(=O)c2cc3c(=O)n4ccccc4nc3n(CC3CCCO3)c2=N)cc1 (stereo not drawn),15.2,15.7,.,-0.6,-28.4
Cc1ccc(C(=O)NNC(=O)c2ccc(-n3cncn3)c([N+](=O)[O-])c2)cc1,2.8,7.8,.,i,-17.8
C[C@@]12C(=O)OC(=O)[C@]1(C)C1CCC2O1,4.6,-12.1,.,0.8,40.6*
Cc1ccc(-c2nc3c(c(=O)c4ccccc4n3C)c(=O)n2Cc2ccco2)cc1,3.4,32.4*,7.6,1.6,12.2
C[C@@H]1CN([C@H](C)CO)C(=O)c2cc(C#CC3CCCCC3)cnc2O[C@H]1CN(C)Cc1cccnc1,1.7,12.4,.,i,-1.8
Cc1[nH]c2ccccc2c1/C=N/NC(=O)c1cc(-c2cccs2)[nH]n1,5.3,28.5,2.2,-0.3,10.3
Cc1cccc(NC(=S)NC(=O)/C=C/c2ccco2)n1,-1.8,33.3*,-3.1,i,-4.5
COc1cccc2c1cc1c(=O)n(CC(=O)N3CCCCCC3)nc(C)n12,+,12.6,0.3,-0.4,-1.2
Cc1cccc(-n2c(O)c(C=Nc3ccccc3-c3n[nH]c(=S)[nH]c3=O)c3ccccc3c2=O)n1,5.1,37.2*,-0.1,-0.5,-17.9
O=C(CN1CCC(NC(=O)c2ccccc2Cl)CC1)NCc1ccco1,0.2,-7.7,-2.2,0.4,4.0
Cc1[nH]c2ccccc2c1/C=N/NC(=O)CNC(=O)c1ccc2c(c1)OCCO2,3.6,31.7*,-1.7,-0.4,-2.0
COc1ccc(C(=O)N2CCCCC2)cc1S(=O)(=O)Nc1cccc(C(=O)O)c1,1.0,1.6,2.0,-1.8,0.7
Cc1ccc(Cn2c(=N)c(C(=O)NCC3CCCO3)cc3c(=O)n4ccccc4nc32)cc1 (stereo not drawn),162.1*,4.2,-7.0,-0.6,-29.8
Cc1cc(C)c2c(n1)nn1c(NCCOCCO)cc(C)nc21,+,1.4,0.5,-3.2,3.3
COc1ccc(-c2cnc3c(NC=O)cc(-c4ccc(S(C)(=O)=O)cc4)cn23)cc1OC,1.9,11.5,.,-1.1,-25.6
